PostGolgi ctrl = growth of the yeast control strain, post-Golgi counter-screen | inhibition, % at 10 µM | 98,000 compounds, 5% hits | efflux-deficient yeast background strain, growth absorbance A615, 16 h
CYP2C9 inh = blocks human cytochrome P450 2C9; CYP2C9 Supersomes, luciferin-H conversion, luminescence; inhibition, % at 5 µM; P11712; 96,000 compounds, 20% hits; AID 777;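 active = blocking of liver enzyme CYP2C9 beyond about 50% at 5 µM, limit read from the data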
CYP2C19 inh = human CYP2C19 inhibition; AID 778; 96,000 compounds, 21% hits; inhibition, % at 5 µM; CYP2C19 Supersomes, luciferin-H EGE luminescence, 30 min; P33261;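 active = CYP2C19 inhibition above a set limit at 5 µM in the primary screen, cut at about 50% in these data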
Target sequence (P33261 whole entry, looked up): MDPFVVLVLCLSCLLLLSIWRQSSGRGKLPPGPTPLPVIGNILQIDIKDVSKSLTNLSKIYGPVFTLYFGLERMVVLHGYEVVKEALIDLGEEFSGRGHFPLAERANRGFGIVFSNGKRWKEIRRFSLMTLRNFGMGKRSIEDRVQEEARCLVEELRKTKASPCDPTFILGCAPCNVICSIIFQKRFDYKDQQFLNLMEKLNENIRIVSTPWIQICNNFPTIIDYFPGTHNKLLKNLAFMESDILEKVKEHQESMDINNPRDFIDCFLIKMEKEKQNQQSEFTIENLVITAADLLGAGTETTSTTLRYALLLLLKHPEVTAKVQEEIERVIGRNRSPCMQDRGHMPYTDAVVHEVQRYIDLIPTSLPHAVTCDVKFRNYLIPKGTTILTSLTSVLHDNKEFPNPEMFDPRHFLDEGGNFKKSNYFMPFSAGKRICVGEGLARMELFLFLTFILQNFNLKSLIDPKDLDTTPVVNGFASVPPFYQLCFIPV
PostGolgi yeast = growth inhibition of a yeast mutant, post-Golgi transport screen. inhibition, % at 10 µM. 98,000 compounds, 0.9% hits. post-Golgi transport phenotypic cell assay;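 note: yeast cells grown in 1536-well plates; yeast grown about 18 h at 30C before absorbance read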
CYP2C9 act = increases human cytochrome P450 2C9 activity; 96,000 compounds, 1.4% hits; recombinant CYP2C9, luciferin-H conversion, luminescence; stronger effect = higher value; factor 1 = untreated enzyme, 0 = blocked; AID 1024; P11712; activation factor at 5 µM;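 active = activation factor of 2 or more for CYP2C9 at a 5 µM dose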
CYP2C19 act = increases human CYP2C19 enzyme activity; P33261; activation factor at 5 µM; 96,000 tested, under 10 active; recombinant CYP2C19, luciferin-H EGE luminescence; stronger effect = higher value; 0 = fully inhibited enzyme, 1 = untreated enzyme;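 active = activation factor of at least 2 at 5 µM in the primary screen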
Large screens that a line does not name were inactive. This is a sample that favours compounds with a hit; in the whole collection about 32% have one here. Cut-off read from the data, not from the text of the source, unless noted: active = inhibition above about 30%; inactive = the rest.

CCOC(=O)c1c(C)n(C)c2ccc(OCC(O)CN(CC)CC)cc12 (stereo not given)	none
Cc1ccc(/C(N)=N/OC(=O)c2cccc(F)c2)cc1	PostGolgi ctrl 44
Cc1ccccc1-n1nnnc1SCc1ncc(-c2ccccc2)o1	CYP2C9 inh 82
COc1ccc(-c2nnc3sc(-c4ccccn4)nn23)cc1	CYP2C9 inh 57 (no result: PostGolgi ctrl, PostGolgi yeast)
COCCNC(=O)c1ccc2c(=O)n(Cc3ccco3)c(SCC(=O)NC3CCCC3)nc2c1	CYP2C9 inh 81, CYP2C19 inh 52
CCC(c1nnnn1C(C)(C)CC)N(CCCO)Cc1cc2cccc(C)c2[nH]c1=O (stereo not given)	CYP2C9 inh 75, CYP2C19 inh 71
Cc1ccc(C(=O)NCCn2cc(SCC(=O)Nc3cc(C)on3)c3ccccc32)cc1	CYP2C9 inh 86, CYP2C19 inh 91
O=C(CSc1nc(-c2cccs2)cc(C(F)(F)F)n1)NCc1ccco1	CYP2C9 inh 79.2, CYP2C19 inh 61.7
Cc1ccccc1Cc1c(C)nc2nc(SCC(=O)NCc3ccco3)nn2c1C	CYP2C9 inh 66
CCOc1ccc(NC(=O)CN(c2cc(C)cc(C)c2)S(=O)(=O)c2c(C)noc2C)cc1	none (no result: CYP2C9 inh, CYP2C19 inh, CYP2C9 act, CYP2C19 act)
COC(=O)c1ccc(CSc2nnnn2Cc2ccccc2)cc1	CYP2C9 inh 78
Nc1nc(-c2ccc3c(c2)NC(=O)CO3)cs1	none
CCc1ccc(NC(=O)Cn2c(=O)oc3cc(S(=O)(=O)N4CCOCC4)ccc32)cc1	none
CC1CCc2nc(NC(=O)C3CCCO3)sc2C1 (stereo not given)	none
Cc1cccc(OCc2nnc(SCC(=O)Nc3ccc(C)c(Cl)c3)o2)c1	none
COc1ccccc1NC(=O)c1ccc(Cl)c(S(=O)(=O)N2CCOCC2)c1	CYP2C9 inh 51
COc1ccc(C(O)c2nccn2Cc2ccccc2)cc1OC (stereo not given)	none
Cn1c(=O)oc2cc(S(=O)(=O)N3CCCC(C(=O)NC4CCCc5ccccc54)C3)ccc21 (stereo not given)	CYP2C9 inh 60
Cc1cccc2cc(CN(Cc3cccnc3)C(=O)c3ccncc3)c(=O)[nH]c12	CYP2C9 inh 61, CYP2C19 inh 73
CN1CCN(S(=O)(=O)c2cccc(C(=O)Nc3sc4c(c3C(N)=O)CCCC4)c2)CC1	none
Cc1ccc(C2c3c(-c4ccccc4O)n[nH]c3C(=O)N2Cc2ccncc2)cc1 (stereo not given)	none
O=C(Nc1ccn(Cc2ccccc2F)n1)c1ccc(COc2cc(Cl)ccc2Cl)o1	CYP2C9 inh 91, CYP2C19 inh 61
N#Cc1nc(Cc2cccc3ccccc23)oc1N1CCC(C(N)=O)CC1	none
O=C(Nc1nnc(C2CC2)s1)C1Cc2ccccc2CN1S(=O)(=O)c1cccs1 (stereo not given)	CYP2C9 inh 67, CYP2C19 inh 100
CCOc1ccccc1C1C(C#N)=C(N)Oc2cc(C)n(C)c(=O)c21 (stereo not given)	none
CCC(C)c1ccccc1NC(=O)COC(=O)c1ccc(C)c(NC(=O)c2ccco2)c1 (stereo not given)	CYP2C19 inh 75
COc1cccc(C(=O)Oc2c(CN3CCOCC3)cc(Cl)c3cccnc23)c1	CYP2C9 inh 91, CYP2C19 inh 63
CCCn1c(SCC(=O)NCCc2ccc(Cl)cc2Cl)n[nH]c1=O	none
CC(NC(=O)Cn1nc(-c2ccccc2)c2ccccc2c1=O)c1ccccc1 (stereo not given)	CYP2C19 inh 89
COc1ccc(C2(C)NC(=O)N(CC(=O)NCCC3=CCCCC3)C2=O)cc1OC (stereo not given)	none
Cc1ccc(NC2OC(CO)C(O)C(O)C2O)cc1 (stereo not given)	none
CCCN(CCC)c1nc2ccccc2n2c(C)nnc12	PostGolgi ctrl 45
N#Cc1c2n(c3c(=O)n(Cc4ccccc4Cl)cnc13)CCCCC2	CYP2C9 inh 68, CYP2C19 inh 59
O=C(OC(C(=O)NC1CCCCC1)c1ccccn1)c1cccs1 (stereo not given)	none
O=C(Cn1ncc2c(=O)oc3ccccc3c21)N(Cc1ccco1)C1CCCCC1	none (no result: CYP2C9 inh, CYP2C19 inh, CYP2C9 act, CYP2C19 act)
O=C(CN1C(=O)COc2ccccc21)N(CCCN1CCOCC1)CC1CC=CCC1 (stereo not given)	none
C/C(=N/NC(N)=S)c1ccccc1[N+](=O)[O-]	none

High-throughput results: PubChem, several laboratories
